# ELG1 DNA repair = ELG1-dependent DNA repair inhibition. Potency, µM (titrated, usually from 46.1 µM), for inactives: at the highest dose activity change, negative = inhibition, most hits filed as inhibitors. actives 2.3% (n = 330,000). AID 504467. HEK293T ELG1-luciferase reporter, luminescence, 16 h; DNA damage induced by 5-fluorouridine; note: potency is the fitted concentration of half-maximal effect; nearly all actives have a fitted effect of over 55% in size
#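 Cells (2,000 per well) received 5-fluorouridine plus test compound or DMSO and were incubated 16 hr at 37 °C, 5% CO2. Luciferase activity was read by luminescence 30 min after ONE-Glo addition; signal suppression marked inhibition of damage-induced ELG1 function.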
# Sfp inh = blocks B. subtilis Sfp PPTase activity | Potency, µM, for inactives: largest response in the series, negative = inhibition, usual class: inhibitors | Q9F4F7 | AID 1490 | actives 3.5% (n = 310,000) | Biochemical Sfp PPTase activity, qHTS;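 note: the enzyme is Sfp with the accession as filed and its product quenches rhodamine fluorescence; potency is the fitted concentration of half-maximal effect; 0% = enzyme reaction without inhibitor and -100% = no enzyme wells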
#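 Step 1, compound plus 15 nM Sfp-PPTase, 15 min, room temperature. Step 2, add rhodamine-CoA (5 uM) and BHQ-2-YbbR (12.5 uM). Step 3, read 525/598 nm fluorescence at 0 and 30 min.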
# FBPA coupling cs = counter-screen for Giardia aldolase inhibitors: coupling enzyme system. coupling enzyme system counterscreen, AmpLite Red fluorescence. activity change, negative = inhibition, % at 58.2 µM, hits read low. actives 0.67% (n = 290,000); in the data active = activity change below about -30%
#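 Final compound at 57.5 uM, incubated 10 min at RT with coupling enzyme reagent (glyceraldehyde-3-phosphate), then 20 min with substrate and AmpLite Red detection. Fluorescence read at 525/598 nm; tests interference with the coupling assay, not aldolase inhibition.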
# Giardia killer = kills Giardia lamblia; Giardia lamblia trophozoite viability; activity change, % at 7.66 µM, hits read low; actives 0.15% (n = 340,000); AID 540267; in the data active = activity change below about -80%; inconclusive = between about -30% and that limit;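 note: parasites exposed to compound for two days anaerobically before the ATP read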
#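 Killing of trophozoites was scored by loss of ATP luminescence after a 48 hrs anaerobic exposure to compounds at 37 deg C, using 100 cells per well.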
# * marks the source's active call; other numbers are inactive results; u = inconclusive; x = no result shown; ! = not confirmed by another sample. Hits are enriched below; roughly 5.5% of the tested compounds scored in any of these assays. Unless noted, calls come from the whole dose curve; as a rule, active = well fitted curve in the direction sought with a large enough effect; inconclusive = small, poorly fitted or top-dose-only effect, or another doubt; inactive = no such curve, though single readings can be large; an effect the other way counts as inactive or inconclusive. Unless noted, % is set by controls: 0 for no effect and ±100 for the full control effect.
SMILES,ELG1 DNA repair,Sfp inh,FBPA coupling cs,Giardia killer
COC(=O)C/C=C/C(C)C(OCc1cccc(-c2ccccc2)c1)C1CCCCC1 (stereo not given),x,-15.9%,0.1,x
CC(=O)SC(C[N+](=O)[O-])c1cn(C(C)=O)c2ccccc12 (stereo not given),u,10µM*,0.5,-3.8
Cc1noc(C)c1-c1nc(NC2CCNCC2)c2ccccc2n1,x,-18.7%,0.4,x
O=[N+]([O-])c1ccccc1S(=O)(=O)Oc1ccc(/C=N/n2cnnc2)cc1,-19.8%,13.1%,-0.9,-80.8*
CCCN(CC(=O)Nc1ccccc1C)C(=O)C1CCN(c2ncnc3sc(C)c(C)c23)CC1,9.2µM*,x,x,2.1
O=C(/C=C/c1cn(-c2ccccc2)nc1-c1cccc(Cl)c1)N1CCN(c2ccccn2)CC1,20.6µM*,6.4%,-2.5,5.2
CS(=O)(=O)n1nc(-c2ccc(Cl)cc2)nc1N,u,4.4%,-6.7,-3.2
CCN(CC(=O)Nc1ccccc1C(=O)Nc1ccccc1)Cc1nc2ccccc2c(=O)[nH]1,10.3µM*,0.2%,-2.4,9.3
Cc1nc(N)sc1-c1csc(Nc2ccccn2)n1,u,56.2µM*,-23.7,13.7
O=C1C=C(C2CCCCC2)C(=O)c2ccccc21,x,x,x,-7.2
NC(=O)c1nsc(C(=O)N(c2cccc(F)c2)C(C(=O)NCC2CCCO2)c2ccc3ncccc3c2)c1N (stereo not given),-1.1%,10.5%,-1.4,-17.4
COc1cc(/C=C2\SC(=S)N(CCC(=O)Nc3ccccc3O)C2=O)cc(OC)c1OC,7.3µM*,13.1%,-1.5,-3.1
O=C1C(=O)N(c2ccccn2)C(c2cccc([N+](=O)[O-])c2)/C1=C(/O)c1ccc(Br)cc1 (stereo not given),-2.6%,14.9%,-1.7,-9.2
CCOC(=O)c1c(N)sc2c1CCC(CC)C2 (stereo not given),12.9%,-16.7%,-1.6,43.2
COc1ccc(C(=O)/C=C/N(C)C)cc1OC,-0.2%,10.2%,0.8,-3.6
O=C1CN(/N=C/c2ccc(-c3ccc([N+](=O)[O-])cc3)o2)C(=O)N1,x,89.1µM*!,x,x
O=C(Nc1ccc(N2CCCC2)cc1)c1cccc(-c2cc3ccccc3oc2=O)c1,-6.2%,15.8µM*,3.0,-21.5
CC(c1ccccc1)N1CCn2c(nc3cc(NC(=O)NC4CCCCC4)ccc32)C1 (stereo not given),u,-6.4%,-46.1*,2.4
CCC(=O)NC(=S)Nc1ccc(NC(=O)c2ccc([N+](=O)[O-])cc2Cl)cc1,5.8µM*,7.3%,0.4,-14.8
COc1cccc(CNC(=O)CCNS(=O)(=O)c2ccc3c(c2)CC(C)N3C(C)=O)c1 (stereo not given),8.2µM*,14.8%,-1.8,-8.3
C=CCn1c(SCc2nc3sc(C(=O)O)c(C)c3c(=O)[nH]2)nnc1-c1ccc(C(C)(C)C)cc1,7.4%,28.2µM*,7.8,12.8
O=C1c2ccccc2C(=O)c2c1ncn2-c1ccccc1,-22.2%,21.3%,-35.6*,-6.1
Cc1ccc(C)c(N2CCN(C(=O)c3ccc(N4CCOCC4)c([N+](=O)[O-])c3)CC2)c1,-17.0%,-14.3%,-3.7,1.6
CCCn1c(N)c(C(=O)NS(=O)(=O)c2ccc(C)cc2)c(=O)n(C)c1=O,10.3µM*,13.8%,4.0,9.8
O=C(O)c1ccc(N[C@@H]2OC[C@@H](O)[C@@H](O)[C@@H]2O)cc1,x,-16.2%,-1.1,x
SMILES,ELG1 DNA repair,Sfp inh,FBPA coupling cs,Giardia killer
O=C1ON=C(c2ccc([N+](=O)[O-])cc2)/C1=C/c1ccccc1O,1.6%,39.8µM*,6.0,26.7
O=C(CN(Cc1ccccc1)C(=O)CSc1nnc(COc2ccccc2)o1)NC1CCCC1,u,79.4µM*,0.3,-4.7
CC(Sc1nc(-c2ccc(F)cc2)cs1)C(=O)N1c2ccccc2CC1C (stereo not given),25.9µM*,5.1%,-0.3,25.0
O=C(N/C(=C/c1ccco1)C(=O)N1CCOCC1)c1ccccc1Br,-0.6%,0.3%,x,1.5
Cc1ccc(S(=O)(=O)N[C@@H](CC(C)C)C(=O)N2CCC(C(=O)N[C@H](C(=O)O)C(C)C)CC2)cc1,12.0%,11.2%,0.1,-1.1
COc1ccc(NC(=O)Nc2cccs2)cc1OC,u,44.7µM*,0.5,-26.4
CCOC(=O)C(CC)Sc1nc2c(c(=O)[nH]c(=O)n2C)n1C/C=C(/C)Cl (stereo not given),2.8%,14.1µM*,1.0,-27.1
CCCN(C(=O)Cc1csc(-c2ccccc2)n1)C1CCS(=O)(=O)C1 (stereo not given),8.2%,x,x,-5.4
CC(C)C(=O)N1CCN(c2ccc(NC(=O)c3ccc([N+](=O)[O-])o3)cc2)CC1,u,-21.7%,-5.9,u
CCC(=O)OC1CCC2C3CCc4cc(O)ccc4C3CC[C@]12C (stereo not given in full),x,-8.3%,-6.6,x
Cc1[nH]c(=S)c(C#N)c2c1CCCC2,-10.4%,1.0%,2.8,-3.3
O=C(NC(=S)Nc1ccccc1Br)C1CCC1,-4.6%,4.3%,-0.6,2.6
CCOC(=O)c1c(C)[nH]c2cc(Br)c(O)cc12,u,-18.5%,-8.6,14.0
Oc1ccc(/C=N/Nc2nccnc2Cl)cc1,u,-29.7%,-1.0,-6.2
CCN(CC)CCn1c2c(c(SCC(=O)Nc3cc(C)on3)nc1=O)CCCC2,-0.3%,x,x,-13.5

# Screens deposited in PubChem BioAssay by National Center for Advancing Translational Sciences (NCATS).
